Data: PMC5540273 (PLoS ONE, 2017)

Tested on: PIK3CB
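Further: kd values determined as follow-up on hits from a single-replicate KINOMEscan panel screen.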

Compound | Kd [µM]
COc1ccc(S(=O)(=O)NC2CCN(c3cc(C)nc(Nc4cccc(C#N)c4)n3)CC2)cc1.O=C(O)C(F)(F)F [GSK1653539] | > 10
O=c1cc(N2CCOCC2)nc2n(Cc3cccc(Cl)c3Cl)c(C3CC3)nn12 [GSK2358994] | 0.00094
[2H]C([2H])(c1cccc(C(F)(F)F)c1C)n1ccn2c(=O)nc(N3CCOCC3)cc12 [GSK2336394] | 0.051
Cc1cccc(Cn2ccn3c(=O)cc(N4CCOCC4)nc23)c1 [GSK2297542] | 0.023
O=c1cc(N2CCOCC2)nc2n(Cc3cccc(F)c3)ccn12 [GSK2297430] | 0.055
O=c1cc(N2CCOCC2)nc2n(Cc3cccc(C(F)(F)F)c3)ccn12 [GSK2297543] | 0.14
N#Cc1c(N2CCOCC2)sc(-c2ccn[nH]2)c1-c1ccc(Cl)cc1 | 0.75
O=c1cc(N2CCOCC2)nc2n(Cc3cccc4ccccc34)ccn12 [GSK2333389] | 0.0029
Cc1c(Cn2c(C)nn3c(=O)cc(N4CCOC(C)C4)nc23)cccc1C(F)(F)F (stereo not drawn) [GSK2344444] | 0.00067
Cc1cn2c(=O)cc(N3CCOCC3)nc2n1Cc1cccc(Cl)c1Cl [GSK2334006] | 0.0024
COc1ccc(COc2cc(-n3cnc4ccccc43)sc2C(N)=O)cc1 [GSK1024304] | > 10

Tested on: PIK3CD

Compound | Kd [µM]
O=c1cc(N2CCOCC2)nc2n(Cc3cccc(Cl)c3Cl)c(C3CC3)nn12 [GSK2358994] | 0.82
O=c1cc(N2CCOCC2)nc2n(Cc3cccc4ccccc34)ccn12 [GSK2333389] | 0.15
Cc1c(Cn2c(C)nn3c(=O)cc(N4CCOC(C)C4)nc23)cccc1C(F)(F)F (stereo not drawn) [GSK2344444] | 0.08
Cc1cn2c(=O)cc(N3CCOCC3)nc2n1Cc1cccc(Cl)c1Cl [GSK2334006] | 0.12
